Screening results from PubChem BioAssay.
A selection: hits, their analogues and other compounds. The true share with any hit is near 19%.
Pf growth 96h: Primary qHTS for delayed death inhibitors of the malarial parasite plastid, 96 hour incubation; Potency, µM (titrated, usually from 28.7 µM), for the others: top-dose activity change, negative = inhibition, most hits filed as inhibitors; AID 504834, 2011; actives 6.9% (n = 320,000); P. falciparum luciferase reporter growth, 96 h; also: potency is read from the fitted curve at half-maximal effect; % is scaled to controls: 0 for no effect and ±100 for the full control effect
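P. falciparum expressing integrated firefly luciferase, in erythrocytes at 2% hematocrit, 0.05% parasitemia, incubated with compounds 96 h at 37 C, 5% CO2. Growth inhibition read as loss of luminescence; two-generation exposure targets delayed-death apicoplast inhibitors.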
Cycloheximide cs: Cycloheximide Counterscreen for Small Molecule Inhibitors of Shiga Toxin; cell reporter, cycloheximide protein synthesis inhibition counterscreen; actives 12% (n = 300,000); max response, %; in the data active = max response mostly above about 13%, no sharp cut-off; inactive = mostly below about 14%; also: read at 38.3 µM for the half of the compounds with a filed dose; 0% is about no effect
Shiga toxin inh: A qHTS for Small Molecule Inhibitors of Shiga Toxin; Vero cells, Shiga toxin protein synthesis inhibition reporter; inhibition, % at 38.7 µM; actives 9.2% (n = 290,000); in the data active = inhibition mostly above about 28%, no sharp cut-off; inactive = mostly below about 43%; also: 0% is about no effect
Pf growth 48h: Primary qHTS for delayed death inhibitors of the malarial parasite plastid, 48 hour incubation. actives 5.9% (n = 310,000). Potency, µM (top dose mostly 28.7 µM), without a hit: top-dose activity change, negative = inhibition, most hits filed as inhibitors. AID 504832, 2011. P. falciparum luciferase growth in erythrocytes, 48 h; also: potency is read from the fitted curve at half-maximal effect; % is scaled to controls: 0 for no effect and ±100 for the full control effect
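Parasite viability was followed by luminescence of a genomically integrated firefly luciferase. Cultures held 0.1% parasitemia at 2% hematocrit (final), incubated under 5% CO2 at 37 C.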
AMA1-RON2 inh: qHTS for Inhibitors of AMA1-RON; Towards Development of Antimalarial Drug Lead: Primary Screen; Plasmodium falciparum AMA1 (3D7) - RON2 peptide interaction; AlphaScreen AMA1-biotinylated RON2 peptide binding; Potency, µM (highest dose often 58.2 µM), inactives show at the highest dose activity change, negative = inhibition, actives largely listed as inhibitors; actives 0.2% (n = 360,000);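 also: potency is read from the fitted curve at half-maximal effect; 0% = vehicle wells and -100% = peptide control; nearly all actives have a fitted effect of over 45% in size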
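AMA1 (3D7) with his tag at 25 nM final met compounds first, then biotinylated RON2 peptide at 25 nM; detection used donor plus acceptor beads, 10 µg/mL apiece, read by AlphaScreen after 30 min at room temperature.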
SARS PLpro yeast: qHTS of Yeast-based Assay for SARS-CoV PLP; S. cerevisiae expressing SARS-CoV PLpro, growth rescue; Potency, µM (top dose mostly 32.9 µM), for inactives: at the top dose activity, positive = growth rescue, actives largely listed as activators; actives 0.19% (n = 330,000); AID 485353, 2010; calls by dose curve; also: potency is read from the fitted curve at half-maximal effect; 0% is about no effect; nearly all actives have a fitted effect of over 55% in size
Active calls of the source: *; i = inactive; u = inconclusive; x = no result shown; + = active, no number; [ ] = another dose, or the depositor's remark. Unless noted, calls follow the shape of the dose curve; as a rule, active = well fitted curve in the direction sought with a large enough effect; inconclusive = small, poorly fitted or top-dose-only effect, or another doubt; inactive = no such curve, though single readings can be large; an effect the other way counts as inactive or inconclusive.

SMILES	Pf growth 96h	Cycloheximide cs	Shiga toxin inh	Pf growth 48h	AMA1-RON2 inh	SARS PLpro yeast
Cc1c(C(C)(C)C)c(C=S)n2ccccc12	10.4µM*	-2.7	-0.8	x	11.8%	1.7%
CN[C@H]1C[C@H]2c3cc(-c4ccccc4)ccc3CCN2C(=O)[C@H]1[C@H](C)O	x	x	x	x	-3.2%	x
COC(=O)C1C(=O)c2c([nH]c(C(=O)OC3CCCC3)c2C)CC1C (stereo not given)	x	47.1*	49.4	26.4%	9.2%	x
CCCCNC(=O)[C@H](Cc1c[nH]c2ccccc12)NC(=O)c1ccccc1Cl	u	-0.8	10.9	u	4.0%	4.2%
Cc1onc(-c2ccccc2)c1C(=O)NC1CC1	5.7%	x	x	46.2%	-4.2%	1.3%
CC(C)(C)c1ccc(C(=O)C2CCCN(C(=O)c3ccccn3)C2)cc1 (stereo not given)	u	1.6	11.5	-9.2%	11.5%	-2.5%
COc1ccc(-n2nc(C(=O)NCC(=O)NCCC3=CCCCC3)c3ccccc3c2=O)cc1	12.2%	4.7	1.6	u	-18.8%	0.6%
CC(=O)NC1=NN(C(C)=O)C(C)(c2cccs2)S1 (stereo not given)	10.4µM*	-0.8	-4.9	28.1%	9.4%	13.4%
c1ccc(CSc2ccc(-c3ccco3)nn2)cc1	211.0%	26.3*	83.6	195.0%	-28.1%	-27.5%
COc1ccc2[nH]c(=O)c(-c3nnn(-c4ccccc4)n3)cc2c1	u	1.8	23.8	7.9%	5.0%	-0.3%
O=[N+]([O-])c1ccc(S(=O)(=O)c2ccccc2)nc1	1.65µM*	-10.3	-25.7	2.94µM*	-2.3%	-12.5%
O=C(CNC(=O)c1ccccc1)NCC(=O)OCC(=O)c1ccc(F)cc1	4.7%	1.8	17.4	13.6%	3.8%	7.6%
O=C1c2cccc(OCC(=O)N3N=C(c4cccs4)CC3c3ccc(F)cc3)c2CCN1Cc1cccnc1 (stereo not given)	u	-5.5	-27.0	1.47µM*	-5.4%	2.1%
C[C@@H](c1ccccc1)N1C[C@H](COCc2ccccc2)Oc2cc(N3CC[C@@H](O)C3)ccc2S1(=O)=O	x	x	x	x	-13.8%	x
CCCCNC(=S)N(CCN(C)C)Cc1cc2cc3c(cc2[nH]c1=O)OCCO3	u	-2.1	-17.5	u	9.1%	3.9%
Cc1ccc(-c2ccc(C3C4C=CCC(C)C4C(=O)N3Cc3ccccc3)c(F)c2)cc1 (stereo not given)	x	7.3	2.8	x	x	x
COc1cccc(C(=O)NC(=O)Nc2cc(C)[nH]n2)c1	125.2%	38.7*	84.2*	103.7%	0.9%	0.0%
CCOC(=O)/C=C/c1ccc2c(c1)S(=O)(=O)N(Cc1ccc(OC)cc1)[C@H]2CC(=O)OCC	x	x	x	x	-3.9%	x
O=C(O)c1ccc(CNC(=O)C23CC4CC(CC(C4)C2)C3)cc1	29.4%	-2.7	18.3	-1.5%	4.1%	18.4%
COc1ccc(NC(=O)NNC(=O)C(C)Oc2ccc3ccccc3c2)cc1 (stereo not given)	-17.7%	-2.5	11.2	-2.6%	121.7%	-1.0%
O=C(Cn1c(C(F)(F)F)nc2ccccc21)N=Nc1c(O)[nH]c2ccc(Br)cc12	-3.2%	-4.8	-6.7	-23.8%	9.5%	1.3%
CC1(C)CC(=O)C=C(c2ccccc2-c2ccc(S(C)(=O)=O)cc2)C1=O	x	x	x	x	-13.8%	x
Cc1cccc(NC(=S)NC(=O)Cc2ccccc2)c1C	-4.8%	8.0	15.5*	u	64.8%	7.0%
CCCOC(=O)c1ccc2c(c1)C(=O)N(c1ccccc1)C2=O	11.7µM*	-2.0	-12.7	x	-2.5%	2.4%
COc1cccc(NC(=O)c2ccc(NC(C)=O)cc2)c1	55.9%	33.4*	20.5	x	3.0%	-6.3%
SMILES	Pf growth 96h	Cycloheximide cs	Shiga toxin inh	Pf growth 48h	AMA1-RON2 inh	SARS PLpro yeast
COc1ccc(CNc2nc3ccccc3n2C)c(O)c1	-6.7%	38.6*	69.3*	0.0%	0.4%	-0.8%
C=CCOc1ccc2c(OC)c3ccoc3nc2c1OC	u	25.8*	39.1*	16.3%	-0.8%	-28.6%
Nc1cccc2c3c(oc12)CCCC3	2.4%	9.4*	11.0	54.3%	11.7%	-9.6%
COCCNc1nc(-c2cc3ccccc3o2)cs1	0.0%	82.7*	74.1*	238.3%	-8.5%	-15.4%
Cc1ccc(Nc2ccc(C(=O)N3CCCC3)cn2)c(C)c1	u	-3.8	-6.9	x	-18.1%	8.7%
COc1ccc(NC(=O)COC(=O)C2CCN(S(=O)(=O)c3ccccc3)CC2)cc1Cl	10.6%	x	x	9.3%	15.5%	-1.5%
COc1ccc(-c2csc(C)n2)cc1	u	30.7*	56.0*	95.6%	-2.6%	11.5%
Cc1cc(NC(=O)CSc2nnc(COc3ccccc3)o2)no1	-3.2%	-1.8	3.0	11.3%	11.2µM*	-2.2%
Cc1cccc(N2C(=S)N=C(Nc3c(C)cccc3C)C23CCOC(C)(C)C3)c1 (stereo not given)	-20.7%	-1.7	2.8	x	0.6%	0.9%
O=C(O)c1nn(CC(=O)N2CCN(S(=O)(=O)c3ccc(Cl)cc3)CC2)c(=O)c2ccccc12	77.9%	-2.2	-9.1	0.0%	0.0%	0.2%
COc1ccccc1C(=O)OCCNC(=O)Cn1cnc2c1c(=O)n(C)c(=O)n2C	16.7%	-5.9	24.4	23.7%	0.5%	1.9%
COc1cccc(-c2nc(Cc3ccc(OC)c(OC)c3)no2)c1	x	4.3	-4.5	x	3.5%	-2.2%
CCOC(=O)c1c(C)[nH]c(C)c1C(=O)COC(=O)c1nc2nccc(C)n2n1	18.0%	1.6	29.9	-19.7%	-2.1%	0.6%
COc1ccc(-c2cccc(C(=O)Nc3ccccc3C)c2)cc1	9.28µM*	0.6	-9.1	4.5%	-15.8%	-12.2%
COc1cccc2cc(C(=O)c3ccc([N+](=O)[O-])cc3)oc12	14.7µM*	22.6*	22.3	25.2%	-15.2%	-0.2%
Cc1ccc(-c2nnn(CC(=O)N(CC(=O)NCC3CCCO3)c3ccccc3)n2)o1 (stereo not given)	-24.3%	7.7	31.7	-7.0%	-3.0%	-6.3%
CC1(C)CN=C(NCc2ccccc2Cl)S1	-26.3%	17.2*	55.1*	u	7.7%	-2.8%
Cc1nn(CCC(=O)O)c2nc(-c3cccnc3)cc(C(F)(F)F)c12	u	-4.2	-3.9	-18.8%	0.6%	0.9%
Cc1nc(-c2ccccc2)sc1-c1ccnn1C	414.3%	34.8*	81.3*	i	-5.0%	-1.7%
